Rows were chosen to be rich in hits. Some 1.1% of all compounds tested hit in one or more screens of this group.
PfHsp40 rescue – rescue of yeast from PfHsp40 toxicity, primary screen, S. cerevisiae, ATP luminescence; S. cerevisiae expressing PfHsp40, growth rescue; growth rescue, % at 12.5 µM; actives 0.68% (n = 340,000); in the data active = growth rescue above about 28%, passing the limit was not always enough; inconclusive = no clear call, values can overlap the other calls;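 also: yeast W303a lacking pdr1 and pdr3 grown in galactose medium; growth measured after three days at 30 °C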
Y pestis TopoI – Yersinia pestis topoisomerase I inhibitors, primary screen, biochemical, cleavage product accumulation, plate reader, single point; DNA topoisomerase I (Yersinia pestis CO92); Y. pestis Topo-I cleavage product accumulation; activity, % at 10 µM; actives 0.064% (n = 360,000); in the data active = activity above about 50%, passing the limit was not always enough; inconclusive = no clear call, values can overlap the other calls
SARS 3CLpro inh – SARS-CoV 3CLpro protease inhibitors, primary screen, biochemical, quenched FRET; Replicase polyprotein 1ab (Severe acute respiratory syndrome coronavirus), P0C6X7; recombinant SARS-CoV 3CLpro, quenched FRET peptide cleavage; inhibition, % at 6 µM; actives 0.14% (n = 290,000); AID 1706, 2009; in the data active = inhibition above about 12%
BJeLR viability – MLPCN primary cell-based screen for lethality selective to Ras in HRASV12 cells; BJeLR (HRASV12) viability, CellTiter-Glo ATP luminescence, 48 h; inhibition, % (concentration not given with the values); actives 0.17% (n = 300,000); AID 1554, 2009; in the data active = inhibition above about 50%; inconclusive = no clear call, values can overlap the other calls
BioA inh – M. tuberculosis BioA enzyme inhibitors, primary screen, biochemical, plate reader, single point, HTS | 7,8-diaminopelargonic acid synthase BioA (Mycobacterium tuberculosis) | purified M. tuberculosis BioA enzyme | inhibition, % at 9.99 µM | actives 0.096% (n = 360,000) | AID 602481, 2012; in the data active = inhibition above about 40%; inconclusive = no clear call, values can overlap the other calls
MazF activator – activators of E. coli MazEF toxin-antitoxin RNase, primary screen, biochemical, fluorescence, uHTS; activation, % at 20 µM; actives 0.32% (n = 350,000); FAM/BHQ RNA-DNA oligo cleavage fluorescence, 5 h; in the data active = activation above about 50%
Target sequence (P0AE70 whole entry, looked up): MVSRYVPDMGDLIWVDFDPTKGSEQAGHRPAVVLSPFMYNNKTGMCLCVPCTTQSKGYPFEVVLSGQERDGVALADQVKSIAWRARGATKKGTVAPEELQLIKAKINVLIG
Numbers stand for hits; – = inactive; ? = inconclusive; · = no result shown.

SMILES | PfHsp40 rescue | Y pestis TopoI | SARS 3CLpro inh | BJeLR viability | BioA inh | MazF activator
COc1cc2c(cc1OC)-c1nc3ccccc3c(=O)n1C(C)(C)C2 | – | – | – | – | – | –
CCNC(=O)Nc1ccc2c(c1)C(=O)N(C)[C@@H]1CC[C@H](CC(=O)NCC3CC3)O[C@@H]1CO2 | · | · | · | · | – | ·
COc1ccccc1C(=O)OCC#CCSc1nnc(-c2cccc3ccccc23)o1 | – | 51.8 | · | · | – | –
CC(=NNC(=S)N1CC2CCC(CC2)C1)c1ccncn1 | 98 | – | · | · | · | –
COc1ccc(CSc2ccc(-c3nc4ccccn4c3NCc3ccccc3)cc2OC)cc1 | – | – | · | – | – | –
COc1ccc(CN(C)C[C@@H]2OCCCC[C@H](C)Oc3ccc(NS(=O)(=O)c4ccc(OC)cc4)cc3C(=O)N([C@H](C)CO)C[C@H]2C)cc1 | · | · | · | · | – | ·
CCN1/C(=C2\OC(=S)N(C)C2=O)C=Cc2ccccc21 | – | – | – | – | – | 656
O=C(CCCN1C(=O)/C(=C/c2cccc(Br)c2)SC1=S)NCCCN1CCOCC1 | – | – | – | 77 | – | –
N#C/C(=C\c1ccc(O)c([N+](=O)[O-])c1)c1nc2ccccc2s1 | – | – | – | – | – | –
COc1ccc(N=C/C=C2/C=C(c3ccccc3)OC(C)(C)O2)cc1 | – | – | – | – | – | –
CN(C)c1ccc(/C=N/NC(=O)c2ccccn2)cc1 | – | – | – | – | · | –
Oc1ccc(/C=N/Nc2ccc(C(F)(F)F)cn2)c(O)c1 | 421 | – | – | – | · | ·
COc1cccc2nc3cc(C)c(C)cc3nc12 | – | – | – | 58 | – | –
CCCNC(=O)Nc1ccc2c(c1)C(=O)N(C)[C@@H]1CC[C@@H](CC(=O)NC)O[C@@H]1CO2 | · | · | · | · | – | ·
O=C(C[C@H]1CC[C@@H]2[C@H](COC[C@@H](O)CN2C(=O)Nc2ccc(Cl)c(Cl)c2)O1)NCc1ccc(Cl)c(Cl)c1 | · | · | · | · | – | ·
O=C(NCC[C@H]1CC[C@@H](NS(=O)(=O)c2cccc(F)c2)[C@H](CO)O1)C1CC1 | · | · | · | · | – | ·
O=C(Cn1nnc(-c2ccccc2)n1)NNC(=O)c1ccc(Br)cc1 | – | 56 | – | – | · | –
CCCCN1C2=C(C(=O)CCC2)C(c2ccc(Cl)c(Cl)c2)C2=C1c1ccccc1C2=O (stereo not drawn) | – | – | – | – | – | 60
O=c1c2cc(Br)ccc2nc(-c2ccc([N+](=O)[O-])cc2)n1O | 160 | – | – | – | · | –
Cc1ccc(C(=O)NNC(=O)c2ccc(S(=O)(=O)N3CCCCC3)cc2)cc1 | – | – | · | · | – | –
COc1ccccc1N(C)S(=O)(=O)c1ccc(Cl)c(C(=O)NNC(=O)c2ccccc2O)c1 | 218 | – | – | – | – | –
COc1ccc(O)c(/C=N/NC(=O)c2ccc(CSc3nc(C)cc(C)n3)cc2)c1 | 52 | – | – | – | · | –
CCOC(=O)C1=CN(Cc2cccc(F)c2)S(=O)(=O)N(C)C1c1cccc(OC)c1 (stereo not drawn) | – | – | · | · | – | 50
CCC(C)Sc1ccc(-c2nc3ccccn3c2NCc2ccccc2)cc1OC (stereo not drawn) | 89 | – | · | · | – | –
Cc1ccc(/C=C2\SC(=S)N(CCC(=O)NCCCN3CCOCC3)C2=O)cc1 | – | – | – | – | – | –
SMILES | PfHsp40 rescue | Y pestis TopoI | SARS 3CLpro inh | BJeLR viability | BioA inh | MazF activator
CCCCNc1c(-c2cccc(-c3ccc(OC)cc3)c2)nc2cc(C)ccn12 | – | – | · | · | – | –
Cc1occc1C(=O)N/N=C/c1ccc(-c2ccccc2)cc1 | – | – | – | 62 | – | –
Cc1cc(C)nc(SCc2ccc(C(=O)N/N=C/c3cccc(O)c3O)cc2)n1 | 126 | – | – | – | · | –
S=C(NCCc1ccccc1)NC1CCCCCC1 | 88 | – | – | – | – | –
C#CCN1C(=O)S/C(=C\c2cc3c(cc2OC)OCO3)C1=O | – | – | – | – | – | 196
O=C(O)c1ccc2[nH]c3c(c2c1)CCCC3 | 35 | – | – | – | – | –
COC(=O)c1cc(NC(=O)CN(c2ccccc2OC)S(=O)(=O)c2ccccc2)ccc1Cl | – | – | 13 | – | – | –
CSc1nc(-c2ccc(N(C)C)cc2)c(C#N)c(=O)n1C | – | – | – | – | – | 136
COc1ccccc1OCCNC(=O)c1ccc(C(C)(C)C)cc1 | – | – | · | – | · | –
N#CCCCC#Cc1ccc2c(c1)COc1c3ccccc3nn1-2 | 124 | – | · | – | – | –
CCSc1nc(C2CC2)cc(-c2cccs2)c1C#N | – | – | – | – | – | –
CN(C)c1cc(-c2ccc([N+](=O)[O-])cc2)oc(=O)c1Cl | – | – | – | – | · | 54
COc1ccc2[nH]c(=O)c(CN(CCc3ccccc3)Cc3nnnn3CC3CCCO3)cc2c1 (stereo not drawn) | – | – | – | – | – | –
COc1ccc(S(=O)(=O)N(C)C[C@H]2Oc3ccc(NS(C)(=O)=O)cc3CC(=O)N([C@H](C)CO)C[C@@H]2C)cc1 | · | · | · | · | – | ·
CN(C)C(=O)c1cccc(-c2ccc3c(c2)[C@H]2[C@H](CCN2S(=O)(=O)c2ccccc2)[C@@H](CO)N3)c1 | · | · | · | · | – | ·
Cc1noc(C)c1S(=O)(=O)Nc1ccc2c(c1)C(=O)N([C@H](C)CO)C[C@H](C)[C@H](CN(C)Cc1ccc(Oc3ccccc3)cc1)O2 | · | · | · | · | – | ·
COCC(=O)Nc1ccc2c(c1)[C@@H]1C[C@@H](CC(=O)NCc3ccc(Cl)cc3)O[C@@H](CO)[C@@H]1O2 | · | · | · | · | – | ·
